Source: PubChem BioAssay
Only some compounds are listed: those with a hit (about 21% of all), similar ones and a draw of the others.
Cycloheximide cs = counter-screen hit for Shiga toxin inhibitors, cycloheximide | cell reporter, cycloheximide protein synthesis inhibition counterscreen | max response, % | 300,000 tested, 12% active | AID 2314; in the data active = max response mostly above about 13%, no sharp cut-off; inactive = mostly below about 14%; also: read at 38.3 µM for the half of the compounds with a filed dose; 0% is about no effect
Shiga toxin inh = Shiga toxin inhibition. Vero cells, Shiga toxin protein synthesis inhibition reporter. inhibition, % at 38.7 µM. 290,000 tested, 9.2% active. AID 2315; in the data active = inhibition mostly above about 28%, no sharp cut-off; inactive = mostly below about 43%; also: 0% is about no effect
Pf growth 96h = P. falciparum growth inhibition at 96 hours. P. falciparum luciferase reporter growth, 96 h. Potency, µM (titrated, usually from 28.7 µM), without a hit: at the top dose activity change, negative = inhibition, most hits filed as inhibitors. 320,000 tested, 6.9% active. AID 504834; also: potency is read from the fitted curve at half-maximal effect; % is scaled to controls: 0 for no effect and ±100 for the full control effect
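Cell-based qHTS: luciferase-tagged P. falciparum in erythrocytes (2% hematocrit, 0.05% parasitemia final) incubated with compounds for 96 hours, 37 C, 5% CO2; luciferase detection reagent then added and luminescence measured.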
Pf growth 48h = inhibits P. falciparum growth in the first generation, 48 h; P. falciparum luciferase growth in erythrocytes, 48 h; Potency, µM (top dose mostly 28.7 µM), inactives show at the top dose activity change, negative = inhibition, actives largely listed as inhibitors; 310,000 tested, 5.9% active; also: potency is read from the fitted curve at half-maximal effect; % is scaled to controls: 0 for no effect and ±100 for the full control effect
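In quantitative HTS format, infected erythrocytes bearing luciferase-reporter parasites were treated for a single generation at 37 C. Luminescence after adding detection reagent served as the growth measure.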
NS1 inh = influenza NS1 inhibition; Potency, µM (series often up to 46.1 µM), for inactives: at the highest dose activity, positive = more growth; 270,000 tested, 0.4% active; AID 2326; calls by dose curve; also: potency is read from the fitted curve at half-maximal effect; actives are rising curves; nearly all actives have a fitted effect of over 50% in size
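S. cerevisiae expressing influenza A NS1, grown in glucose, washed, then diluted 1:100 into pH 6.0 -URA galactose medium with 23 nl compound. Growth recovery read as OD600; NS1-free strain serves as control.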
* hit, by the source's call; i = inactive; ? = inconclusive; / = no result shown; [ ] = another dose, or the depositor's remark. Unless noted, calls follow the shape of the dose curve; as a rule, active = well fitted inhibition curve with a large enough effect; inconclusive = small, poorly fitted or top-dose-only effect, or another doubt; inactive = no such curve, though single readings can be large or run the other way.

SMILES | Cycloheximide cs | Shiga toxin inh | Pf growth 96h | Pf growth 48h | NS1 inh
O=c1[nH]c(NCCO)nnc1Cc1ccccc1 | 9.9 | -8.7 | 49.8% | 37.1% | -19.6%
CCN1/C(=C\C=C\C2=[N+](CC)c3ccccc3C2(C)C)C(C)(C)c2ccccc21 | -6.2 | -25.4 | 0.147µM* | / | -40.5%
CC(C)(C)n1nc2c(c1NC(=O)COc1ccc(Cl)cc1)CSC2 | -3.1 | -19.8 | 4.65µM* | ? | -34.4%
Cc1ccc(-n2nc(C)c(C(=O)Nc3cccc(C(=O)NC4CC4)c3)n2)c(C)c1 | / | / | 14.7µM* | ? | /
COc1ccc(CNC(=O)C2CCN(S(=O)(=O)c3ccc4c(c3)CC(C)N4C(C)=O)CC2)cc1 (configuration not stated) | 2.7 | 13.7 | 11.7µM* | ? | -7.0%
Cc1cccc(NC(=S)N/N=C2/CCCCc3ccccc32)c1 | -4.5 | -4.7 | ? | ? | ?
Cc1ccc(N(C(=O)c2ccccn2)C(C(=O)NC2CCCCC2)c2ccncc2)cc1 (configuration not stated) | 8.9 | 13.4 | ? | 21.8% | -8.7%
CCc1nnc(N/N=C/c2cc(Br)c(O)cc2O)n1N | 13.1* | 24.0* | -3.1% | ? | -74.1%
Cc1cc(N)c2ccccc2[n+]1CCCCCCCCCC[n+]1c(C)cc(N)c2ccccc21 | / | / | -99.9%[12.8 µM] | 0.181µM* | -51.2%
COc1ccc(C(=O)NCCc2c[nH]c3ccccc23)cc1[N+](=O)[O-] | 7.4* | 3.1 | 13.1µM* | 0.0% | -3.0%
COCCn1c(=NC(=O)c2ccc(S(=O)(=O)N3CCOCC3)cc2)sc2cc(S(N)(=O)=O)ccc21 | -4.0 | -14.8 | 8.28µM* | ? | 5.5%
Cc1ccc(S(=O)(=O)Nc2cc(C(F)(F)F)ccc2N2CCOCC2)cc1C | -2.1 | 2.6 | ? | 3.29µM* | 18.6%
CCC(C)NC(=O)CN(c1ccc(OC)cc1)S(=O)(=O)c1ccc(NC(C)=O)cc1 (configuration not stated) | -4.6 | 6.5 | 6.57µM* | ? | 13.9%
Cc1cc(C(F)(F)F)n(-c2nc(C(=O)NN)cs2)n1 | 10.2 | 18.8 | 7.38µM* | 19.8% | /
COc1ccc(C)cc1NC(=O)n1ncc2cc(Cl)ccc21 | 4.3 | 2.1 | 3.29µM* | 11.4% | -3.4%
COc1cc(C=O)c(-c2c(C=O)cc(OC)c3c2OCO3)c2c1OCO2 | -2.8 | / | 1.6% | -7.8% | -10.8%
CC(C)(C)NC(=O)CSc1nc2ccccc2c(=O)[nH]1 | 32.4* | 17.8 | 77.1% | 11.7µM* | 1.4%
Cc1cc(C)c(S(=O)(=O)/N=C2\C=C(NS(=O)(=O)c3ccccc3)C(=O)c3ccccc32)c(C)c1 | -1.5 | -1.6 | -24.1% | -24.0% | 13.1%
CN(C)c1nc2ccccc2n(C)c1=O | 4.0 | -4.2 | 11.3% | 0.0% | /
COc1cc(CN2CC(=O)N(c3ccc(C)cc3)C2=S)cc(OC)c1OC | 0.4 | -10.2 | -13.6% | 0.828µM* | 8.2%
COc1ccc(C(=O)/C=C/Nc2ccc(S(=O)(=O)Nc3cccc(C(C)=O)c3)cc2)cc1 | 39.1* | 93.4* | ? | ? | -5.4%
CC(=O)c1nnn(-c2ccccc2C#N)c1C | -1.0 | -4.1 | 46.6% | 68.4% | 0.2%
O=C(CSc1ccccc1)N1CCN(c2ccccn2)CC1 | 14.8* | 30.4 | 31.9% | 8.7% | /
CCCCn1c(C)cc2c(c1=O)[C@H]1O[C@](CCCC)(Cc3cc(OC)c(OC)cc31)O2 | -1.1 | i | ? | -2.2%[5.75 µM] | 4.5%
CCNC(=S)N/N=C1\C(=O)c2cccc3cccc1c23 | 9.9 | -25.4 | / | 11.0% | 6.3%
SMILES | Cycloheximide cs | Shiga toxin inh | Pf growth 96h | Pf growth 48h | NS1 inh
O=C(CSc1ncccn1)NCc1cccc(Cl)c1 | 42.0* | 95.0* | 285.5% | 75.6% | /
Cc1cc(Oc2ccccc2)nc(OCC#N)n1 | 5.6 | 15.5 | -1.9% | 2.8% | 0.0%
O=C1CC(c2ccco2)CC(O)=C1C=NCC1NCCc2ccccc21 (configuration not stated) | -2.3 | 6.1 | 1.0% | 10.4µM* | -1.3%
O=C(N1CCN(c2ccccn2)CC1)C(Cl)(Cl)Cl | 27.5* | 33.9* | 1.9% | 9.28µM* | 23.1%
O=C(CCn1cnnn1)Nc1ccc(F)cc1 | 26.4* | 66.2* | 1.4% | 96.4% | 5.5%
COc1ccc(C(=O)NCc2ccccn2)cc1[N+](=O)[O-] | 0.7 | -1.3 | 39.2% | -12.5% | /
COc1ccc2c(c1)C1CC(C)(NC(=O)C1S(=O)(=O)c1ccc(F)cc1)O2 (configuration not stated) | -3.9 | 16.7 | -20.2% | 4.8% | -11.3%
O=C(c1cc2ccccc2o1)N(C1CC1)C1(C(=O)Nc2ccccc2)CCCC1 | 1.1 | 10.4 | -29.4% | ? | /
CC1CCN(C(=O)C(=O)c2cn(CC(=O)N3CCCCCC3)c3ccccc23)CC1 | -1.2 | -13.1 | ? | ? | 11.8%
COc1cc(NC(=O)CCc2nnc3ccc(N4CCN(c5cccc(OC)c5)CC4)nn23)cc(OC)c1 | 1.7 | -6.1 | 3.29µM* | 2.4% | 20.9%
O/N=C1\CCCc2ccc3ccccc3c21 | 5.8 | 34.6 | 23.3% | 1.9% | -3.1%
S=C(Nc1ccccc1)Nc1nc2ccccc2n1CCOc1ccc(Cl)cc1 | 9.0 | 25.8 | 11.7µM* | 7.38µM* | 2.9%
COC(=O)C1CCN(C2=C(NS(=O)(=O)c3ccc(Cl)cc3)C(=O)c3ccccc3C2=O)CC1 | 16.8 | 20.3 | ? | ? | 1.9%
CCCCCCNc1nc(OC)nc(N2CC3CC(C2)c2cccc(=O)n2C3)n1 (configuration not stated) | 13.6 | 42.7 | 4.6% | 8.28µM* | /
Cc1cccc(NC2=C/C(=N/S(=O)(=O)c3cccs3)c3ccccc3C2=O)c1 | 14.5* | 26.1 | -8.8% | 0.522µM* | 11.1%
COc1ccc(-c2nnn(CC(=O)N(Cc3ccccc3Cl)C(C(=O)NCC3CCCO3)c3ccco3)n2)cc1OC (configuration not stated) | 2.6 | 17.3 | 18.9% | 9.28µM* | -5.4%
CC1(C)Oc2ccc3ccc(=O)oc3c2/C(=C/NCCN/C=C2\C(=O)C(C)(C)Oc3ccc4ccc(=O)oc4c32)C1=O | -4.8 | 1.1 | ? | / | 0.6%
CCCC(=O)OC(C(=O)Nc1cc(C(F)(F)F)ccc1Cl)c1ccccc1 (configuration not stated) | -3.7 | -3.3 | 13.1µM* | 13.1µM* | 0.7%
O=C(Nc1ccc(Cl)cc1C(=O)c1ccccc1)c1ccco1 | 15.7 | 22.6 | ? | 19.1% | 13.2%
COc1ccc(Nc2nnc(SCC(=O)/C=C3/N(C)c4ccccc4C3(C)C)s2)cc1 | -3.0 | 7.6 | 7.38µM* | 9.28µM* | 15.0%
CN1/C(=C\C(=O)COC(=O)c2ccc(O)cc2)C(C)(C)c2ccccc21 | -2.3 | 4.6 | ? | 0.6% | -1.8%
CN1[C@@H]2CC[C@H]1CC(OC(=O)C1C=Nc3ccccc31)C2 (some centres not stated) | -7.8 | 1.0 | 13.1µM* | ? | -4.3%
COc1ccc(C(=O)Nc2nnc(-c3ccc(F)cc3)s2)c(OC)c1 | -3.5 | 2.8 | 38.0% | 32.1% | 0.4%
NS(=O)(=O)c1ccc(NC(=O)c2cccc(N3C(=O)c4ccccc4C3=O)c2)cc1 | -6.0 | 4.4 | 11.1% | 9.5% | 0.1%
Cc1cc(C)n(C(=O)c2ccc(S(=O)(=O)NCC3CCCO3)cc2)n1 (configuration not stated) | -0.7 | -0.6 | ? | 5.1% | -4.5%
